Rows were chosen to be rich in hits. Some 8.9% of all compounds tested hit in one or more screens of this group.
SW480 rereplic: inducers of DNA re-replication in SW480 colon cancer cells; SW480 DNA re-replication, Hoechst DNA content imaging, 48 h; Potency, µM (doses to about 46.1 µM), usual class: activators; 1.8% of 340,000 active; also: nearly all actives have a fitted effect of over 55% in size
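250 cells/well; 23 nL cpd via pin tool; 48 hr, 37 C, 5% CO2; Hoechst 40 min; imager read of total nuclear intensity, ex 405/em 500-530 nm.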
D3 ag: activates the human D3 dopamine receptor | P35462 | D3R DiscoveRx beta-arrestin cells, luminescence, 90 min | max activation, % | 0.58% of 410,000 active | AID 652048; in the data active = max activation above about 30%
Target sequence (P35462 whole entry, looked up): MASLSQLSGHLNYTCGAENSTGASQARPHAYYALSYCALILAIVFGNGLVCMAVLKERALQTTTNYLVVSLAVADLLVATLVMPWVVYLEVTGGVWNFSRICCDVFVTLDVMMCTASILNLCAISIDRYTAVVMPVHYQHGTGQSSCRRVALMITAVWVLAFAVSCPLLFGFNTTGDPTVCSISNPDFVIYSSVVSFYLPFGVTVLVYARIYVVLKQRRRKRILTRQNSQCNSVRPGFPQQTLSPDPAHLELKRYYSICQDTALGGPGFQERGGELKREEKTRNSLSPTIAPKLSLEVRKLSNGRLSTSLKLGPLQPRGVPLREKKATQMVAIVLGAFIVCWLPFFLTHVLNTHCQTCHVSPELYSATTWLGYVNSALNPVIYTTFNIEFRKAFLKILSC
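Agonist-mode cell screen: cells plated at 1500/well and incubated overnight at 37 °C, then exposed to library compounds for 90 min at 37 °C. Detection reagent was added for 30–60 min at room temperature, and luminescence was read.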
D3 antag: blocks the human D3 dopamine receptor; 2.5% of 360,000 active; max response, negative = inhibition, %; AID 652054; P35462; D3R cells, DiscoveRx beta-arrestin luminescence, antagonist mode; hits give low values; in the data active = max response below about -50%; inconclusive = no clear call, values can overlap the other calls
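Cells plated overnight at 1500 cells/well, then exposed to library compounds with dopamine controls for 90 minutes at 37 degrees C. DiscoveRx reagent added for 30–60 minutes at room temperature; luminescence read, quantitative HTS format.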
KB-3-1 cytotox: kills parental KB-3-1 adenocarcinoma cells | KB-3-1 viability, CellTiter-Glo ATP luminescence, 72 h | 1.4% of 400,000 active | Potency, µM (series often up to 46.1 µM), hits mostly cytotoxic; also: nearly all actives have a fitted effect of over 60% in size
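KB-3-1 cells, DMEM (no phenol red) + 10% FBS; compound by pin transfer, 72 h, 37 °C. Readout: CellTiter-Glo luminescence after 10 min. Data normalized, curve-fitted.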
MCF10A rereplic: induces DNA re-replication in MCF 10a normal breast cells; MCF 10A DNA re-replication, Hoechst nuclear intensity, 48 h; Potency, µM (highest dose often 46.1 µM), usual class: activators; 2.9% of 350,000 active; AID 624296; also: nearly all actives have a fitted effect of over 50% in size
KB-V1 MDR tox: KB-V1 MDR subline cytotoxicity; KB-V1 MDR cells viability, CellTiter-Glo, 72 h; Potency, µM (doses to about 46.1 µM), hits mostly cytotoxic; 3.4% of 400,000 active; AID 1347076; also: nearly all actives have a fitted effect of over 60% in size
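qHTS viability screen in drug-selected KB-V1 MDR cells: 72 h compound treatment at 37 degrees C, ATP luminescence end point.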
Large screens that a line does not name were inactive. Unless noted, calls follow the shape of the dose curve; as a rule, active = well fitted curve in the direction sought with a large enough effect; inconclusive = small, poorly fitted or top-dose-only effect, or another doubt; inactive = no such curve, though single readings can be large; an effect the other way counts as inactive or inconclusive.

CCc1nc(SCC(=O)Nc2ccccc2C)n[nH]1	SW480 rereplic inconclusive
CCOc1ccc(C(=O)Nc2ccc(-c3nc4ccccc4o3)cc2)cc1[N+](=O)[O-]	KB-V1 MDR tox inconclusive (no result: SW480 rereplic, D3 ag, D3 antag, MCF10A rereplic)
CCCOc1ccccc1-n1sc2c(c1=S)-c1cc(OC)cc3c1N(C(=O)C3=O)C2(C)C	SW480 rereplic inconclusive, D3 antag -57, KB-3-1 cytotox inconclusive, MCF10A rereplic inconclusive, KB-V1 MDR tox inconclusive
O=C(O)CCn1cc(-c2ccc(Cl)cc2)nc1-c1ccc(Cl)nc1	MCF10A rereplic inconclusive
N#Cc1ccc(C23CC4(C2)[C@H](CN(CC2CCCCC2)[C@@H]4c2ccccc2)C3c2ccccc2)cc1 (stereo partly specified)	SW480 rereplic inconclusive, MCF10A rereplic inconclusive, KB-V1 MDR tox inconclusive
CC12CCC(C(=O)N(CCCCN3CCN(c4ccccn4)CC3)C1=O)C2(C)C (stereo unspecified)	D3 ag 86
O=C(CSc1ccc(-c2cccs2)nn1)Nc1cccc(F)c1	KB-3-1 cytotox inconclusive (no result: SW480 rereplic, D3 antag, MCF10A rereplic)
CCCCOc1ccc(C(C)NC(=O)CN2C(=O)CSc3ccc(S(=O)(=O)N4CCOCC4)cc32)cc1 (stereo unspecified)	none (no result: SW480 rereplic, D3 antag, KB-3-1 cytotox, MCF10A rereplic, KB-V1 MDR tox)
O=C1CSC(=Nc2cccc(Cl)c2Cl)N1Cc1cccnc1	KB-V1 MDR tox 16µM
COc1ccc(C(C(=O)NC2CCCCC2)N(C(=O)CCl)c2ccc(C)cc2)cc1 (stereo unspecified)	SW480 rereplic 2.6µM, KB-3-1 cytotox inconclusive, KB-V1 MDR tox inconclusive
COc1ccc(-c2cc(C(=O)N(C)CC(=O)Nc3ccccc3Br)c3ccccc3n2)cc1OC	KB-V1 MDR tox 9.2µM
CCN(CC)CCOc1ccc2c(c1)C(=NO)c1cc(OCCN(CC)CC)ccc1-2	D3 antag inconclusive
COc1ccc(NC(=O)c2c(C)nn(Cc3ccccc3)c2Cl)cc1S(=O)(=O)N1CCOCC1	MCF10A rereplic 2.1µM
CN(C)S(=O)(=O)c1ccc(Cl)c(C(=O)NC2CCN(Cc3ccccc3)C2)c1 (stereo unspecified)	D3 antag -58.9
CCC(C)(C)C1CCc2[nH]nc(C(=O)NCc3ccc(Cl)cc3)c2C1 (stereo unspecified)	D3 antag -75, KB-V1 MDR tox inconclusive
COC(=O)C1(Cc2ccc3c(c2)CCC3)Cc2ccc3c(c2C1=O)CCC3 (stereo unspecified)	SW480 rereplic inconclusive, KB-3-1 cytotox 5.8µM, MCF10A rereplic 9.2µM, KB-V1 MDR tox 4.6µM
CC(=O)c1cccc(NC(=O)c2ccc(-c3ccccc3[N+](=O)[O-])o2)c1	MCF10A rereplic 18µM, KB-V1 MDR tox inconclusive
CCCCNC(=S)N(C)/N=C/c1ccc(OCc2ccc(C(=O)OC)cc2)c(OC)c1	MCF10A rereplic inconclusive, KB-V1 MDR tox 13µM
COc1ccc(-c2ccc3c(c2)S(=O)(=O)c2cccc(C(=O)NC[C@@H]4CCCO4)c2C3=O)cc1OC	D3 ag 37
Oc1ccc(/C=N/Nc2cc(N3CCOCC3)nc(N3CCOCC3)n2)cc1O	none
CCS(=O)(=O)N1CCC(c2nc(-c3ccc(C)cc3)no2)CC1	KB-3-1 cytotox inconclusive, KB-V1 MDR tox inconclusive
O=C(NC1CCCCC1)c1sc(=S)n2c1[nH]c(=O)c1ccccc12	D3 antag inconclusive, KB-3-1 cytotox inconclusive, MCF10A rereplic inconclusive, KB-V1 MDR tox 21µM
COc1ccc(-c2cn3cccnc3n2)cc1Br	KB-3-1 cytotox inconclusive, KB-V1 MDR tox inconclusive
Cc1ccc(N2C(=O)C(CC(=O)Nc3ccc(F)cc3)N(CCC3=CCCCC3)C2=O)cc1 (stereo unspecified)	KB-3-1 cytotox inconclusive, KB-V1 MDR tox inconclusive (no result: SW480 rereplic, D3 antag, MCF10A rereplic)
Cc1ccc(OCC(=O)Nc2ccc(Cl)c(-c3nc4ncccc4o3)c2)cc1C	KB-V1 MDR tox inconclusive (no result: SW480 rereplic, D3 antag, MCF10A rereplic)
COc1cccc(OC)c1OCCNC(C)(C)C	none
CC(CN(C)C)CN1c2ccccc2S(=O)(=O)c2ccccc21 (stereo unspecified)	none (no result: SW480 rereplic, D3 antag, KB-3-1 cytotox, MCF10A rereplic, KB-V1 MDR tox)
